These results are taken from PubChem BioAssay (NCI).

The panel holds about 79,000 compounds, 15% with a hit somewhere; the sample as a whole holds those more often. The source made the active and inactive calls. Rule as the data show it: active = growth inhibition above about 70%; inactive = the rest.

The first experiment can be described thus: NCI Yeast Anticancer Drug Screen. Data for the bub3 strain (AID 167). The conditions noted are these: S. cerevisiae bub3 mutant strain, at 50.0 µM (retest, dose inferred, filed as 5.0), stronger effect = higher value. In a few lines:
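Mutant yeast screening strain plus compound; vehicle-treated cultures serve as the 0% inhibition reference.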
For the compound `CCC(c1ccc(OC)cc1)C(O)(CC)c1ccc(OC)cc1` (stereo not given), the growth inhibition is 99% (active).

In the case of `Cc1c(Cl)c(S(N)(=O)=O)cc2c1NC=NS2(=O)=O`, the growth inhibition is -3% (inactive).

In the case of `CCCCCCCCNc1ncnc2c1cnn2C`, the growth inhibition was 87% (active).

`Cc1cc(N)c(C)c2c1[nH]c1ccc(Br)cc12`: the growth inhibition was 95% (active).

For the compound `C(=C\c1cnnc2ccccc12)/c1ccco1`, the growth inhibition was 27% (inactive).

In the case of `Cc1cc(N(CCCCl)CCCCl)ccc1C=Nc1cccc(Cl)c1`, the growth inhibition was 59% (inactive).

With `CCC[CH2][Sn]([CH2]CCC)([O]C(=O)c1cc(F)ccc1F)[O]C(=O)c1cc(F)ccc1F`, the growth inhibition is 22% (inactive).

In the case of `O=[N+]([O-])c1ccc(N2N=NC(CN3CCOCC3)C2N2CCOCC2)cc1` (stereo not given), the growth inhibition is 32% (inactive).

Regarding `O=CC(I)=C(c1ccccc1)c1ccccc1`, the growth inhibition is -2% (inactive).

In the case of `CCC/C(=N\O)S(=O)(=O)c1ccc(NN=O)nc1`, the growth inhibition was -18% (inactive).

Regarding `COc1cc(Cc2n[nH]c(=S)n2-c2ccccc2)c(S(N)(=O)=O)cc1OC`, the growth inhibition is 3% (inactive).

On to `CC(=O)Nc1ccc(C(C)(C)c2ccc(C)cc2)cc1`, for which the growth inhibition was 97% (active).

As for `CC(C)=NOc1ccc([N+](=O)[O-])cc1[N+](=O)[O-]`, the growth inhibition was 81% (active).

With `CC(=O)Nc1ccc2c(c1)C(S)c1ccccc1-2` (stereo not given), the growth inhibition is -60% (inactive).

For `CCN1CC(=O)N(C)C1=S`, the growth inhibition is 18% (inactive).

As to `[O-][n+]1c(-c2ccccc2)c(Cl)c(-c2ccccc2)n1O`, the growth inhibition was 96% (active).

For `CCCCCCCCCCCCCCCCN(C)c1ccc(S(=O)(=O)O)cc1[N+](=O)[O-]`, the growth inhibition was 79% (active).

On to `Cc1ccc2c(c1)-c1c(c3c(c4c1-c1cc(C)ccc1CC4)C(=O)OC3=O)CC2`, for which the growth inhibition was 47% (inactive).

Take `C[N+](C)(CCO)Cc1ccccc1`: the growth inhibition is 39% (inactive).

As for `CCOC(=O)C(C)(C)Oc1ccc2c(=O)cc(-c3ccccc3)oc2c1`, the growth inhibition was 97% (active).

As for `CS(=O)c1cc(=O)c2ccccc2s1` (stereo not given), the growth inhibition is 95% (active).

Turning to `COC(=O)c1c[nH]c2ccc(Br)cc12`, the growth inhibition is 22% (inactive).

Consider `CCCCN1C(=O)C(=O)N(c2ccccc2)C1=O`, for which the growth inhibition is 11% (inactive).

For `Cc1cc(N)c2cc(OCCOc3ccc4nc(C)cc(N)c4c3)ccc2n1`, the growth inhibition was 95% (active).

For the compound `Cc1c2c(c(C)c3c4c(oc13)CCCC4)C=NCC2`, the growth inhibition was -78% (inactive).

Turning to `CCCC(c1ccc(O)cc1)c1ccc(O)cc1`, the growth inhibition is 97% (active).

Consider `CC(C)=NNc1ncnc2nc[nH]c12`, for which the growth inhibition was 2% (inactive).

For `Clc1ccc(C2=Nc3ccccc3SC(c3ccc(Cl)c(Cl)c3)C2)c(Cl)c1` (stereo not given), the growth inhibition is 9% (inactive).

With `N#Cc1c(Cl)nsc1-c1ccc([N+](=O)[O-])cc1`, the growth inhibition was 80% (active).

As to `C=CCSc1nc2ccccc2c(=O)n1Cc1ccco1`, the growth inhibition was 77% (active).

Take `COC(=O)CSc1nc2[nH]c(SC)c(C(N)=O)c2c(=O)n1-c1ccccc1`: the growth inhibition is 21% (inactive).

`Cc1cc2oc3c(ccc(=O)n3C)c(=O)c2c(C)c1Cl`: the growth inhibition is 10% (inactive).

For `CC(=O)SC1C(=O)N(C)C(SC(C)=O)C(=O)N1C` (stereo not given), the growth inhibition was -3% (inactive).

In the case of `CCCCCCCCCCCCCCCCOCC(Cl)COP(=O)(O)OP(=O)(O)OCC1OC(n2cc(C)c(=O)[nH]c2=O)CC1O` (stereo not given), the growth inhibition was 97% (active).

For `CCCCCCCCCCNC(=O)CBr`, the growth inhibition is 99% (active).

Consider `O=Cc1c(Cn2ccnc2)c2cc([N+](=O)[O-])ccc2n1Cc1ccccc1`, for which the growth inhibition is -1% (inactive).

Regarding `C=C(C)C1CC2=C(O1)C(=O)c1ccccc1C2=O` (stereo not given), the growth inhibition was 96% (active).

As for `CC(C)C1=CC2=CCC3C(C)(C(=O)O)CCCC3(C)C2CC1` (stereo not given) (tested in a mixture with another compound), the growth inhibition is 88% (active).

Take `ClCC1CSC2(CCCCC2)O1` (stereo not given): the growth inhibition was -9% (inactive).

For the compound `Oc1cccc2ccc(SSc3ccc4cccc(O)c4n3)nc12`, the growth inhibition is 95% (active).

Still in this experiment, the particulars now being: S. cerevisiae bub3 mutant strain, at 50.0 µM, stronger effect = higher value.
Regarding `CCC(c1ccc(OC)cc1)C(O)(CC)c1ccc(OC)cc1` (stereo not given), the growth inhibition was 98.9% (active).

For `Cc1c(Cl)c(S(N)(=O)=O)cc2c1NC=NS2(=O)=O`, the growth inhibition is -20.4% (inactive).

Take `CCCCCCCCNc1ncnc2c1cnn2C`: the growth inhibition was 97.8% (active).

Consider `Cc1cc(N)c(C)c2c1[nH]c1ccc(Br)cc12`, for which the growth inhibition was 87.2% (active).

As to `C(=C\c1cnnc2ccccc12)/c1ccco1`, the growth inhibition was 18.8% (inactive).

Consider `Cc1cc(N(CCCCl)CCCCl)ccc1C=Nc1cccc(Cl)c1`, for which the growth inhibition is 61% (inactive).

For `CCC[CH2][Sn]([CH2]CCC)([O]C(=O)c1cc(F)ccc1F)[O]C(=O)c1cc(F)ccc1F`, the growth inhibition was 79.2% (active).

Turning to `O=[N+]([O-])c1ccc(N2N=NC(CN3CCOCC3)C2N2CCOCC2)cc1` (stereo not given), the growth inhibition is 7.85% (inactive).

Consider `O=CC(I)=C(c1ccccc1)c1ccccc1`, for which the growth inhibition is 89.5% (active).

As for `CCC/C(=N\O)S(=O)(=O)c1ccc(NN=O)nc1`, the growth inhibition is -4.4% (inactive).

For the compound `COc1cc(Cc2n[nH]c(=S)n2-c2ccccc2)c(S(N)(=O)=O)cc1OC`, the growth inhibition is 0.15% (inactive).

With `CC(=O)Nc1ccc(C(C)(C)c2ccc(C)cc2)cc1`, the growth inhibition is 57.5% (inactive).

As for `CC(C)=NOc1ccc([N+](=O)[O-])cc1[N+](=O)[O-]`, the growth inhibition was 55.3% (inactive).

For the compound `CC(=O)Nc1ccc2c(c1)C(S)c1ccccc1-2` (stereo not given), the growth inhibition was 49.4% (inactive).

For `CCN1CC(=O)N(C)C1=S`, the growth inhibition is 83.8% (active).

As for `[O-][n+]1c(-c2ccccc2)c(Cl)c(-c2ccccc2)n1O`, the growth inhibition was 97.8% (active).

Take `CCCCCCCCCCCCCCCCN(C)c1ccc(S(=O)(=O)O)cc1[N+](=O)[O-]`: the growth inhibition was 88.3% (active).

Consider `Cc1ccc2c(c1)-c1c(c3c(c4c1-c1cc(C)ccc1CC4)C(=O)OC3=O)CC2`, for which the growth inhibition was 7.65% (inactive).

Consider `C[N+](C)(CCO)Cc1ccccc1`, for which the growth inhibition was 74.2% (active).

With `CCOC(=O)C(C)(C)Oc1ccc2c(=O)cc(-c3ccccc3)oc2c1`, the growth inhibition is 92.5% (active).

Take `CS(=O)c1cc(=O)c2ccccc2s1` (stereo not given): the growth inhibition was 96.2% (active).

As for `COC(=O)c1c[nH]c2ccc(Br)cc12`, the growth inhibition was 68.5% (inactive).

Consider `CCCCN1C(=O)C(=O)N(c2ccccc2)C1=O`, for which the growth inhibition was 1.55% (inactive).

Take `Cc1cc(N)c2cc(OCCOc3ccc4nc(C)cc(N)c4c3)ccc2n1`: the growth inhibition was 93.7% (active).

As to `Cc1c2c(c(C)c3c4c(oc13)CCCC4)C=NCC2`, the growth inhibition was 50.2% (inactive).

As to `CCCC(c1ccc(O)cc1)c1ccc(O)cc1`, the growth inhibition was 99.5% (active).

For `CC(C)=NNc1ncnc2nc[nH]c12`, the growth inhibition was 6.9% (inactive).

For `Clc1ccc(C2=Nc3ccccc3SC(c3ccc(Cl)c(Cl)c3)C2)c(Cl)c1` (stereo not given), the growth inhibition is 70.4% (active).

As for `N#Cc1c(Cl)nsc1-c1ccc([N+](=O)[O-])cc1`, the growth inhibition was 92.3% (active).

Turning to `C=CCSc1nc2ccccc2c(=O)n1Cc1ccco1`, the growth inhibition is 19.4% (inactive).

In the case of `COC(=O)CSc1nc2[nH]c(SC)c(C(N)=O)c2c(=O)n1-c1ccccc1`, the growth inhibition was 7.8% (inactive).

With `Cc1cc2oc3c(ccc(=O)n3C)c(=O)c2c(C)c1Cl`, the growth inhibition was 30.2% (inactive).

Turning to `CC(=O)SC1C(=O)N(C)C(SC(C)=O)C(=O)N1C` (stereo not given), the growth inhibition is 95.6% (active).

For the compound `CCCCCCCCCCCCCCCCOCC(Cl)COP(=O)(O)OP(=O)(O)OCC1OC(n2cc(C)c(=O)[nH]c2=O)CC1O` (stereo not given), the growth inhibition was 79.5% (active).

For `CCCCCCCCCCNC(=O)CBr`, the growth inhibition is 97.8% (active).

For `O=Cc1c(Cn2ccnc2)c2cc([N+](=O)[O-])ccc2n1Cc1ccccc1`, the growth inhibition was 3.8% (inactive).

For `C=C(C)C1CC2=C(O1)C(=O)c1ccccc1C2=O` (stereo not given), the growth inhibition was 93.1% (active).

For `CC(C)C1=CC2=CCC3C(C)(C(=O)O)CCCC3(C)C2CC1` (stereo not given) (tested in a mixture with another compound), the growth inhibition is 89.5% (active).

For the compound `ClCC1CSC2(CCCCC2)O1` (stereo not given), the growth inhibition was 31.6% (inactive).

As to `Oc1cccc2ccc(SSc3ccc4cccc(O)c4n3)nc12`, the growth inhibition was 90.5% (active).
